According to PubChem BioAssay AID488969 (Vanderbilt High Throughput Screening Facility, 2010):
In all, about 110,000 compounds were measured (“z-score”: median about -0.1, highest 2% from about 2 on). This is one part of a sample in which the highest values are shown more often than they occur. Active and inactive are the calls of the source.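 Rule for the calls: active = z-score in the third read window above 3 or below -3; inactive = the rest.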

The molecules below were run against Metabotropic glutamate receptor 8 (Rattus norvegicus) (UniProt P70579) (assay: rat mGluR8 modulators via GIRK flux, primary screen, cell-based, thallium flux, HTS (AID 488969)). Settings: HEK293 rat mGluR8, GIRK (G protein-gated inwardly rectifying potassium channel) thallium flux, FluoZin2; at 10 µM; stronger effect = higher value; submaximal glutamate (EC20) added with thallium.
Sequence of Metabotropic glutamate receptor 8 (Rattus norvegicus) (P70579 whole entry, looked up): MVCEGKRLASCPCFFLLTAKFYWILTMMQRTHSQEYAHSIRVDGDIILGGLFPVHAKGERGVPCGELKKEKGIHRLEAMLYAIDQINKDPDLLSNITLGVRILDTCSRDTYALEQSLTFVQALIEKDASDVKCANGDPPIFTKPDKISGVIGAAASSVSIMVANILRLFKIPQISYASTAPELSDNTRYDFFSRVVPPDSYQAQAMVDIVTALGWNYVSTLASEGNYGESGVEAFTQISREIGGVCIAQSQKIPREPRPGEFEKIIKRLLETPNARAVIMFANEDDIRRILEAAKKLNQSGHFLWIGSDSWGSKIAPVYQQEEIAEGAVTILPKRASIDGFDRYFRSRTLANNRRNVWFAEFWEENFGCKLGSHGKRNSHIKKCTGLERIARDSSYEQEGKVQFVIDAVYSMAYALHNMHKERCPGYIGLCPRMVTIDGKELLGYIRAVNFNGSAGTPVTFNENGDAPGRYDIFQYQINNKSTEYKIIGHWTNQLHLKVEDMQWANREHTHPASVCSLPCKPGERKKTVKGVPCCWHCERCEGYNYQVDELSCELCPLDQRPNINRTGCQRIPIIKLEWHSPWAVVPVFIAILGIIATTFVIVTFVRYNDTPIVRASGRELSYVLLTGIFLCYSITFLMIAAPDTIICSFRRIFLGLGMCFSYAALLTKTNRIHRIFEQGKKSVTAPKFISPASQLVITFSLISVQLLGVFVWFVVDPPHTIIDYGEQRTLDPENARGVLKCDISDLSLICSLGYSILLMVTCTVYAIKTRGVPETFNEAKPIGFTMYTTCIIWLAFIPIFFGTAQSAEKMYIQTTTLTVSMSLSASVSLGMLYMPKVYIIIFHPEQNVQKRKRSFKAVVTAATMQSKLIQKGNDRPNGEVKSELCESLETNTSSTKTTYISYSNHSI
`CCCCN(CCCC)S(=O)(=O)c1ccc(NC(=O)c2cccs2)cc1` showed a z-score of 0.572. In the case of `CC(=O)C1=C(c2ccccc2)OC(N)=C(C#N)C1c1ccc(O)cc1` (stereo unspecified), the z-score is reported as -0.487. In the case of `CCCCn1c(=N)n(CC(O)COc2cccc(C)c2)c2ccccc21` (stereo unspecified), the z-score is reported as 4.52 (active). `Cn1nc(Oc2nc(N3CCOCC3)nc(N3CCOCC3)n2)ccc1=O` gave a z-score of 0.165. For `N=c1n(CCO)c2ccccc2n1CCOc1ccccc1`, the z-score was -0.208. Work on `O=C(O)c1ccc(F)c(S(=O)(=O)Nc2ccccc2Cl)c1` yielded a z-score of -0.11. With `O=C(N/N=C/c1ccc([N+](=O)[O-])s1)c1cccc(Br)c1` the z-score was 6.96 (active). Work on `Cc1ccc(/C=C/C(=O)C2C(=O)c3ccccc3C2=O)cc1` yielded a z-score of 0.871. `O=C(N[C@@H](Cc1ccccc1)c1nc2ccccc2[nH]1)c1cc([N+](=O)[O-])ccc1Cl` was tested, and the z-score was -0.361. In the case of `O=C(/C=C/c1ccc(Cl)cc1)NC(=S)NN1CCCCC1c1cccnc1` (stereo unspecified), the z-score is reported as 2.97. With `CNC(=S)N1CCN(c2ccc(OC)cc2)CC1` the z-score was 8.68 (active). For `CCCOc1ccc(/C=N/NC(=O)C(=O)Nc2ccccn2)cc1`, the z-score was 3.92 (active). `COc1ccc(NC2=NC(=S)N(c3ccccc3C)C23CCCCC3)cc1` was tested, and the z-score was 15.4 (active). Work on `O=C(CSc1nnc(-c2ccc(Br)cc2)n1CCc1ccccc1)NC1CCS(=O)(=O)C1` (stereo unspecified) yielded a z-score of -0.076. Work on `COCCn1c(=S)[nH]c2ncccc2c1=O` yielded a z-score of 0.35. `OC(COc1ccc(OCC(O)CN2CCCCCC2)cc1)CN1CCCCCC1` (stereo unspecified) was tested, and the z-score was -0.0132. `O=C1NN(c2ccccc2)C(=O)/C1=C/c1coc2ccccc2c1=O` showed a z-score of -0.738. `CCCCn1c(SCC(=O)N2CCOCC2)nnc1-c1ccoc1C` showed a z-score of 1.9. In the case of `CCn1cc(C(=O)Nc2nnc(C)s2)c(=O)c2cc(F)c(N3CCN(C(=O)c4ccco4)CC3)cc21`, the z-score is reported as -0.178. `Cc1cc(/C=C2/C(=O)NN(c3ccccc3)C2=O)c(C)n1-c1cccc(O)c1` was tested, and the z-score was -0.338. With `Cc1ccc(/C=C/C(=O)NC(=S)N2CCN(C)CC2)cc1` the z-score was -0.241. `FC(F)Oc1ccccc1NC(=S)Nc1cccc(Cl)c1Cl` was tested, and the z-score was 3.76 (active). `Cc1c(N2C(=O)CS/C2=N\N=C\c2ccc(Cl)cc2)c(=O)n(-c2ccccc2)n1C` showed a z-score of -0.118. With `CCNC(=S)N/N=C(\C)c1cc2ccccc2o1` the z-score was 8.26 (active). `COc1cc2c(C(=O)N3CCN(C4CCCCC4)CC3)cn(CC(C)C)c(=O)c2cc1OC` was tested, and the z-score was 2.68. In the case of `O=C1NC(=Nc2ccccc2)S/C1=C\C=C\c1ccco1`, the z-score is reported as 0.075. `O=C(CSc1ccc(-c2ccc(F)cc2)nn1)N1CCN(c2ccccc2)CC1` gave a z-score of -0.139. Work on `COc1ccc2c(C)cc(=O)[nH]c2c1` yielded a z-score of -0.159. For `CCN(CC)CC(=O)Nc1ccc2c(c1)N(C(=O)CN(CC)CC)c1ccccc1CC2`, the z-score was -0.342. `CCC(=O)NC(=S)Nc1ccccc1C(=O)OC` was tested, and the z-score was -0.308. Work on `COc1cc(C(=O)NCc2cn3ccsc3n2)cc(OC)c1OC` yielded a z-score of -0.0269. `Cc1ccc(NC(=O)C2CCCN(S(=O)(=O)c3cnc[nH]3)C2)cc1F` (stereo unspecified) gave a z-score of -0.00916. `CCOC(=O)c1nnn(-c2nonc2N)c1-c1cccc2ccccc12` showed a z-score of -1.66. For `COc1ccc(-c2nnc(NC(=O)c3ccc(F)cc3)o2)cc1`, the z-score was 5.46 (active). `Cc1cccc(N2CSC3=C(C#N)C(c4ccc(C)o4)CC(=O)N3C2)c1` (stereo unspecified) gave a z-score of -0.375. Molecule `COc1ccc(OC)c(C2C(C(N)=O)=C(C)Nc3nc(-c4cccc(Cl)c4)nn32)c1` (stereo unspecified) has a z-score of 1.16. `COCCNC(=O)c1cc2ncc(Br)cn2n1` showed a z-score of 0.00586. Work on `COCCCn1c(SCc2nnc(-c3ccccc3)o2)nc2sc3c(c2c1=O)CCC3` yielded a z-score of -0.256. In the case of `CCOC(=O)Cc1csc(NC(=O)Nc2ccccc2)n1`, the z-score is reported as 3.05 (active). `Cc1ccc2[nH]c(=O)c(CN(Cc3cccs3)S(=O)(=O)c3ccc4c(c3)OCCO4)cc2c1` showed a z-score of 0.0485. `O=C(CSCC(=O)N1CCN(c2ccccc2)CC1)Nc1nc(-c2ccc(Cl)s2)cs1` showed a z-score of 0.16. In the case of `Cn1c(=O)cc(OCCCC(=O)NCc2ccc3c(c2)OCO3)c2ccccc21`, the z-score is reported as 8.84 (active). Work on `COC(=O)CNC(=O)CN1C(=O)N(c2ccc(Cl)cc2)C(N(O)C(=O)Nc2ccc(Cl)cc2)C1(C)C` (stereo unspecified) yielded a z-score of 0.0314. With `O=C1CC(N2CCN(c3nc4ccccc4s3)CC2)C(=O)N1c1ccc(F)cc1` (stereo unspecified) the z-score was 7.65 (active). `CCN(CC)c1ccc2cc(C(N)=O)c(=O)oc2c1` showed a z-score of -0.0435. With `Cc1c(Cl)cnc(NC(=O)COC(=O)CCC(=O)c2cccs2)c1Cl` the z-score was -0.28. Molecule `Cc1ccc([N+](=O)[O-])cc1NC(=S)NC(=O)CC(C)(C)C` has a z-score of 0.834. Work on `O=C(Nc1ccc(F)cc1)N1CCN(c2ccc3nnc(-c4ccc(F)cc4)n3n2)CC1` yielded a z-score of -1.17. With `O=C(CSc1nnnn1-c1ccccc1)N1CCCc2ccccc21` the z-score was -0.861. With `CC(=C/c1ccc(C(C)C)cc1)/C=N/NC(=O)c1ccncc1` the z-score was 2.21. `COc1ccccc1C(=O)Nc1ccc(Oc2ncnc3sc(-c4ccccc4)cc23)cc1` showed a z-score of -0.975. `O=C(CCS(=O)(=O)c1cccc2nsnc12)NCc1ccccc1Cl` showed a z-score of 0.429. `Cc1ccccc1OCc1nnc(SCC(=O)N2CCc3ccccc32)n1C` was tested, and the z-score was -0.183. For `Cc1nc(NC(C)C(=O)O)c2nc(C)oc2n1` (stereo unspecified), the z-score was -0.0905. For `Cc1c(Nc2nc3ccccc3nc2NS(=O)(=O)c2ccccc2)c(=O)n(-c2ccccc2)n1C`, the z-score was -0.716. `CSc1nnc(-c2cc(-c3ccc(C)cc3)nc3ccccc23)o1` gave a z-score of -0.0721. `CC1Oc2ccccc2C=C1/C=N/NC(=O)c1ccccc1` (stereo unspecified) was tested, and the z-score was 1.9. `O=C(Nc1ccc2c(c1)OCCO2)C1CCC1` showed a z-score of 0.045. `Cn1cc(CCC(=O)NCc2ccc3c(c2)OCO3)c2ccccc21` was tested, and the z-score was 3.75 (active). For `CCN1C(=O)c2ccc(C(=O)NCc3ccccc3)cc2C1=O`, the z-score was -0.278. With `CCOC(=O)Cc1csc(NC(=O)c2ccc(Cl)nc2)n1` the z-score was 0.0254. `Cc1ccc(CSc2nc3ncccc3[nH]2)cc1` gave a z-score of 1.17. `CC1CCCCN1CCNC(=O)c1cc2c(=O)n(C)c3ccccc3c2n1C` (stereo unspecified) gave a z-score of 1.88. Molecule `CC(C)(C)c1ccc(S(=O)(=O)NCC(=O)N2CCN(C(=O)c3ccco3)CC2)cc1` has a z-score of -0.0781. `C=CCNC(=S)Nc1ccc(F)cc1F` gave a z-score of -0.172. For `COc1ccc(Cl)cc1N(C)C(=O)CCc1nc(-c2ccc(C)cc2)no1`, the z-score was 0.139. In the case of `CC1(C)CC(=O)C2=C(C1)Oc1ncn(CCO)c(=N)c1C2c1ccccc1` (stereo unspecified), the z-score is reported as 0.471. Work on `Cc1ccc(OCC(=O)Nc2oc(-c3ccccc3)c(-c3ccccc3)c2C#N)cc1` yielded a z-score of -0.212. Molecule `Cc1cccc2cc(C(c3nnnn3C(C)(C)C)N3CCN(C(=O)c4ccco4)CC3)c(=O)[nH]c12` (stereo unspecified) has a z-score of 0.516. With `Cc1ccc(-c2cc(C(=O)Nc3cc(C)on3)c3ccccc3n2)cc1` the z-score was -0.321. In the case of `COc1ccc(NC(=S)NC(NC(=O)/C=C/c2ccccc2)C(Cl)(Cl)Cl)cc1` (stereo unspecified), the z-score is reported as 1.83. Molecule `O=C1c2ccccc2C(=O)N1CCn1c(=O)oc2ccccc21` has a z-score of 1.56. With `COc1ccc(-c2cc(-n3c(C(F)(F)F)nc4ccccc43)n(CCC#N)n2)cc1` the z-score was -0.215. `CCN1C(=O)/C(=C\N2CCCc3ccccc32)SC1=S` gave a z-score of -0.289. For `CC1CN(C(=S)NC(=O)c2ccc([N+](=O)[O-])cc2)CC(C)O1` (stereo unspecified), the z-score was 0.605. Molecule `Cc1ccccc1C(=O)NC(C(=O)Nc1nc2c(s1)CCCC2)C(C)C` (stereo unspecified) has a z-score of -0.323. For `N#CC(C#N)=C1C=C2C=C(N3CCCCC3)CCC2CC1` (stereo unspecified), the z-score was 10.9 (active). `Cc1ccc(-c2nnc(CSc3nc(C(C)C)nc4sc(C)c(C)c34)o2)cc1` showed a z-score of 1.42. For `Cc1cccc(NC(=S)NCCN2CCOCC2)c1C`, the z-score was -0.235. Molecule `CCCn1nnc(NC(=O)c2ccc(F)cc2)n1` has a z-score of -0.08. Work on `CC(C)C(C)(C#N)NC(=O)CSc1nnc(-c2ccccc2)o1` (stereo unspecified) yielded a z-score of -0.849. With `O=C(Nc1nccs1)C1CCCN1S(=O)(=O)c1ccc(Cl)cc1` (stereo unspecified) the z-score was 0.437. In the case of `Cc1c(C2Nc3ccccc3NC3=C2C(=O)CC(C)(C)C3)cnn1C` (stereo unspecified), the z-score is reported as 4.64 (active). `CN(C(=S)Nc1ccc(SC(F)F)cc1)c1ccc(O)cc1` was tested, and the z-score was 0.142. For `Cc1ccc2cccc(NC(=O)C(F)(F)F)c2n1`, the z-score was 0.599. Work on `Cc1ccc(C)c(NC(=O)CNS(=O)(=O)c2ccccc2)c1` yielded a z-score of -0.144. For `CCCCc1ccc(NC(=S)Nc2ccc(Cl)c(S(=O)(=O)N(C)C)c2)cc1`, the z-score was 5.93 (active). `O=C(NC(=S)Nc1ccc(N2CCOCC2)cc1)c1ccc2c(c1)OCCO2` showed a z-score of 0.0862. `CN1C(=O)C(O)(C2OC(C)(C)CCC2=O)c2ccccc21` (stereo unspecified) was tested, and the z-score was -0.0799. `CN(C)c1ccc(/C=N\NC(=S)SCN2C(=O)C3CCC(C)(C2=O)C3(C)C)cc1` (stereo unspecified) was tested, and the z-score was 1.74. For `Cc1cccc(NC(=S)NNC(=O)Cc2ccccc2)c1`, the z-score was 0.0541. In the case of `COc1cccc(Nc2ccc(C(=O)O)cc2[N+](=O)[O-])c1`, the z-score is reported as 0.594. In the case of `CC(C)OC(=O)/C(=C/c1cccnc1)NC(=O)c1ccccc1`, the z-score is reported as 3.22 (active). Work on `CC(=O)c1cnn(-c2nc3c(C)cccc3s2)c1C` yielded a z-score of -0.111. In the case of `CC1=C(n2nnc3ccccc32)C(c2ccccc2)C(C#N)=C(N)O1` (stereo unspecified), the z-score is reported as 3.38 (active). `O=C(NC(=S)Nc1ccc(N2CCCCC2)c(Cl)c1)c1cccs1` was tested, and the z-score was 8.72 (active). With `Cc1ccc(C(=O)OCC(=O)Nc2sccc2C(N)=O)cc1NC(=O)c1ccco1` the z-score was -0.747. In the case of `O=C(O)Cn1ccnc1`, the z-score is reported as -0.327. In the case of `COCCN(CCOC)C(=O)CCn1c(=O)oc2ccccc21`, the z-score is reported as 0.976. `COc1ccc(-c2nc3c(c4nnc(SC(C)C(=O)Nc5ccccc5)n24)COC(C)(C)C3)cc1` (stereo unspecified) showed a z-score of -0.351. For `COC(=O)CC1COc2ccccc2N1C(=O)c1ccc(C(C)(C)C)cc1` (stereo unspecified), the z-score was -0.191. With `COc1ccc(CCNC(=O)C2CCCN(S(=O)(=O)c3cnc[nH]3)C2)cc1OC` (stereo unspecified) the z-score was -0.0112. Work on `Cc1cc(SCC(=O)c2cc(C)n(C)c2C)nc2ccccc12` yielded a z-score of -0.0351. Molecule `COc1ccc(-c2cc(C(F)F)n3ncc(C(=O)N4CCN(C)CC4)c3n2)cc1` has a z-score of -0.201. `CCCc1cc(=O)[nH]c(SCC(=O)N2N=C(c3ccc(Cl)cc3)CC2c2ccco2)n1` (stereo unspecified) was tested, and the z-score was -0.126. `CC1CC(C)(C)NC(=S)N1CC(=O)N(C)Cc1ccccc1` (stereo unspecified) gave a z-score of -0.189. Work on `O=C(Nc1ccc2c(c1)oc1ccccc12)c1ccc2c(c1)OCO2` yielded a z-score of 0.81. With `NC(=O)Nc1cccc2ccccc12` the z-score was 4.53 (active). `Cc1nn(C(=O)c2ccccc2)c2c1C(=O)CC(C)(C)C2` was tested, and the z-score was 2.47. With `Cc1cnc(NC(=O)CSc2ncn(-c3ccccc3)n2)s1` the z-score was -0.143. Molecule `COc1cccc(C2C=C(Nc3ccccc3)C(=O)N2c2ccccc2)c1` (stereo unspecified) has a z-score of -0.22.
